Screens from PubChem.
The list is not random: actives were taken first. Their share in the collection is about 7.6%.
Cav3 T inh: Cav3.2 calcium influx blockers – cell-based, Fluo-4 calcium fluorescence, FDSS, MLSMR library, primary screen. B-score at 10 µM. Voltage-dependent T-type calcium channel subunit alpha-1H (Homo sapiens), O95180. Cav3.2-expressing cells; hits give low values. hit rate 4% among 100,000;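 active = single-dose well whose peak fluorescence ratio is a statistical outlier from its plate by either plate-standardised score or position-corrected B-score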
M1 ag: M1 muscarinic receptor agonists, primary screen, CHO-M1 cells, Fluo-4 calcium, agonist mode; Muscarinic acetylcholine receptor M1; Fluo-4 calcium fluorescence; hits give high values; B-score at 10 µM; hit rate 3% among 64,000; AID 626, 2007;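 active = fluorescence rise, raw or as B-score row- and column-corrected plate score, outside the 99.7% band of its plate's samples, either direction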
M1 antag: antagonists of rat M1 muscarinic receptor. CHO-M1 cells, Fluo-4 calcium, ACh EC80 antagonist mode; hits give low values. B-score at 10 µM. hit rate 3.4% among 64,000. AID 628, 2007;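 active = calcium fluorescence response, raw or row-and-column corrected B-score, differing from the plate sample mean either way at a set confidence level, mostly lower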
PLAP activator: PLAP enzyme activators, biochemical, luminescence, HTS | hit rate 1.2% among 96,000 | activation fold at 20 µM | purified PLAP enzyme, luminescent substrate read-out; hits give high values | Alkaline phosphatase, placental type (Homo sapiens), P05187; in the data active = activation fold above about 2
M1 antag conf: rat M1 muscarinic receptor antagonists, confirmation, CHO cells, Fluo-4 calcium, duplicate. shares compounds with M1 antag. hit rate 43% among 1,700. ACh EC80 antagonism; hits give low values. calcium response (max-min fluorescence) at 10 µM. AID 677, 2007;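 active = calcium response below the same-plate mean of wells given acetylcholine alone at its 80%-effect dose, minus 3 SD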
mGluR4 antag: human mGluR4 response to M1 antagonist hits, M1 allosteric modulator project, cell-based, antagonist mode, secondary assay 1 | shares compounds with M1 antag | CHO-mGluR4 calcium flux, Fluo-4 fluorescence, glutamate EC80; hits give low values | fluorescence response (max-min) at 10 µM | hit rate 0.9% among 1,700 | AID 678, 2007;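 active = fluorescence response below the plate's average for near-maximal glutamate wells, less 3 SD of those wells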;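 note: raw unnormalized fluorescence span taken in the window right after glutamate addition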
A number is an active result; . = inactive; / = not tested or not shown.

SMILES	Cav3 T inh	M1 ag	M1 antag	PLAP activator	M1 antag conf	mGluR4 antag
COc1ccc(S(=O)(=O)N2CCC(O)(c3ccc(Cl)cc3)CC2)cc1	.	.	-3.8	.	379	.
CC(=O)c1cccc(NC(=O)Cc2ccc3c(c2)CCCC3)c1	.	/	/	.	/	/
C=CCc1ccccc1OCCCCN1CCCC1	.	.	-3.4	.	367	.
NC(=O)NC1NC(=O)NC1=O (stereo not drawn)	.	/	/	/	/	/
Cc1nc2sc(C(c3ccc(C(C)C)cc3)N3CCN(CCO)CC3)c(O)n2n1 (stereo not drawn)	.	.	.	.	/	/
CCN(CC)CCOC(=O)c1c(C)oc2ccc(OC)cc12	.	.	-14	.	98	.
O=C(CCN1CCCCC1)NCC1OCCc2ccccc21 (stereo not drawn)	.	.	.	.	/	/
O=C(NCCn1cc(SCc2ccc(F)cc2)c2ccccc21)c1c(F)cccc1F	.	/	/	/	/	/
CC1CCN(CCCNC(=O)c2coc3nc4ccccc4nc23)CC1	.	.	-4.8	.	390	.
O=C1CSc2ccccc2N1Cc1ccccc1F	.	.	.	.	/	/
Cc1ccc(Nc2nc(Nc3ccc(C)cc3)nc(SC3=NCCS3)n2)cc1	/	/	/	.	/	/
CCc1ccccc1OCCCCN1CCCC1	.	.	-4.3	.	.	.
Cc1nc2cc(CO)ccc2n1C	.	.	-5.1	.	.	.
CCOC(=O)c1c(NC(=O)CSc2nnc(-c3ccccc3)n2CC)sc(C(C)=O)c1C	.	.	-1.2	.	.	.
CC(C)Cn1c(SCC(=O)N2CCN(S(=O)(=O)c3ccccc3)CC2)nc2ccccc21	.	.	-2.6	.	348	.
CC(C)COc1ccc(C(=O)CCN2CCCCC2)cc1	.	.	-7	.	278	.
C=CCN1C=CC(=O)CC1	.	/	/	/	/	/
C[N+]1=C2CCCCCN2C(O)(c2ccccc2)C1 (stereo not drawn)	.	.	.	.	/	/
N#CCCn1c(SCC(=O)N2CCN(S(=O)(=O)c3ccccc3)CC2)nc2ccccc21	.	.	-10	.	199	.
COCCNc1nc(SCC(=O)N2CCN(c3ccccc3OC)CC2)nc2ccccc12	/	.	-3.4	.	503	.
CCOC(=O)C1CCN(CC(O)COc2ccc(C(=O)CC)cc2)CC1 (stereo not drawn)	.	.	-3.3	.	.	.
COC(=O)CNC(=O)c1c(-c2ccccc2Cl)noc1C	.	.	.	.	/	/
Cc1nc2c(o1)CCc1ccccc1C2N1CCN(C)CC1 (stereo not drawn)	.	.	-15	.	20	.
O=C(c1ccco1)N1CCN=C1SCc1cccnc1	.	.	.	.	/	/
O=C1C2C3c4ccccc4C(c4ccccc43)C2C(=O)N1Cc1cccnc1 (stereo not drawn)	.	/	/	.	/	/
SMILES	Cav3 T inh	M1 ag	M1 antag	PLAP activator	M1 antag conf	mGluR4 antag
COc1nc(Nc2ccc(OC)c(Cl)c2)nc(OC)n1	.	.	-1.2	.	.	.
CC1CCCCN1CCNC(=O)c1cc2c(-c3ccccc3F)nn(C)c2s1 (stereo not drawn)	.	.	-5.5	.	374	.
Cc1ccc(Cl)cc1N(CC(=O)N1CCCCCC1)S(C)(=O)=O	.	.	-2.9	.	.	.
CN1CCN(CC(=O)N2c3ccccc3C(=O)Nc3cccnc32)CC1	/	/	/	/	/	.
CCN(CC)CCCN(C(=O)c1cccs1)c1nc(-c2ccc(OC)cc2)cs1	.	.	-5.3	.	321	.
COC(=O)c1ccccc1OC(=O)c1ccc(Br)o1	.	.	-4.5	.	.	.
OCCN1CCN(Cc2cccc(Oc3ccc(Cl)cc3)c2)CC1	.	.	-2.9	.	378	.
O=C(c1ccccc1)c1ccc(OCC(O)CN2CCCCC2)cc1 (stereo not drawn)	.	.	-2.2	.	381	.
CC(CN(C)Cc1ccccc1)OC(=O)c1ccc2c(c1)OCCO2 (stereo not drawn)	.	.	-3.2	.	323	.
Cc1onc(-c2ccccc2Cl)c1C(=O)NCc1ccco1	.	.	.	.	/	/
